Most compounds without a hit are left out; they make up all but 2.4% or so of the library.
Pol eta inh-1 = inhibitors of human DNA polymerase eta | 390,000 tested, 1.2% active | Q9Y253 | Potency, µM (doses to about 114 µM), hits mostly inhibitors | recombinant Pol eta, fluorescent DNA replication assay
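Pol eta (10 nM) was preincubated with compounds for 15 min at room temperature, after which fluorescent replication substrate (50 nM final) was added to start the reaction. Fluorescence was read kinetically at 0 and 10 min.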
TDP1 inh = TDP1 (human) enzyme inhibition; Q9NUW8; recombinant TDP1, AlphaScreen DNA substrate cleavage; AID 485290; 350,000 tested, 0.28% active; Potency, µM (doses to about 130 µM), actives largely listed as inhibitors; further: nearly all actives have a fitted effect of over 40% in size
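E. coli-derived human Tdp1, 1 nM final. Cpd preinc 15 min RT; substrate 15 nM final, 5 min RT; AS bead mix 10 ug/ml final, 10 min RT. Signal loss = tyrosine-FITC cleavage. No-enzyme wells = max signal.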
Pol kappa inh-1 = inhibitors of human DNA polymerase kappa | Q9UBT6 | AID 588579 | purified Pol kappa, fluorescent DNA synthesis assay, 10 min | Potency, µM (series often up to 107 µM), actives largely listed as inhibitors | 400,000 tested, 0.53% active
Target sequence (Q9UBT6 whole entry, looked up): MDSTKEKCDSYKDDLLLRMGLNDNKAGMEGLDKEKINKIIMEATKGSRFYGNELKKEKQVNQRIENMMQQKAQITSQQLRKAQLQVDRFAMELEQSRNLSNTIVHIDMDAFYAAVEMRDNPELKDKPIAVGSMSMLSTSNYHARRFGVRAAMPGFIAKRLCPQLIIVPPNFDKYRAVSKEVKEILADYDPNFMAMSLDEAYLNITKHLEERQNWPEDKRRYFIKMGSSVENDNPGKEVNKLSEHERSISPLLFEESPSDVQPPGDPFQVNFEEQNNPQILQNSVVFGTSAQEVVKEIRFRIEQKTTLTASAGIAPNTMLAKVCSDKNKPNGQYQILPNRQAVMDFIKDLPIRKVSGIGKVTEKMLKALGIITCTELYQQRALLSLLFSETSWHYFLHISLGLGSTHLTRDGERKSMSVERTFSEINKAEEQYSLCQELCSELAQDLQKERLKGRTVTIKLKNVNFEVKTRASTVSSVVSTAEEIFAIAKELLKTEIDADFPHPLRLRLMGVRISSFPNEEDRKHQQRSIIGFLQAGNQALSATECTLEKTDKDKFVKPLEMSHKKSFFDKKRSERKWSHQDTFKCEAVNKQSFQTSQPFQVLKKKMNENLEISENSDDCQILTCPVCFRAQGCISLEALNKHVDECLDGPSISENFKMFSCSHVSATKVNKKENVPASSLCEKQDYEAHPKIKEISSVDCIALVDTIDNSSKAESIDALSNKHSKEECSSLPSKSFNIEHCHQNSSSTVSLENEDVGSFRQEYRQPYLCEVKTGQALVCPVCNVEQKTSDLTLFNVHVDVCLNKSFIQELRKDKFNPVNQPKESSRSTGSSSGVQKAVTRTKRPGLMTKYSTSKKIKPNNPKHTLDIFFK
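10 nM Pol kappa was preincubated with compounds for 15 min at room temperature. Reaction started with 50 nM (final) substrate. Fluorescence read kinetically at 0 and 10 min.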
POLB inh = DNA polymerase beta (human) inhibition. Pol beta primer extension/strand displacement, fluorescence kinetic. Potency, µM (top dose mostly 114 µM), hits mostly inhibitors. 340,000 tested, 1.3% active. AID 485314
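Reaction started by 50 nM substrate onto compound-treated Pol beta (10 nM, 15 min preincubation, room temperature); plates read at 0 min and 10 min. Normalized concentration-effect data fitted by four-parameter Hill equation.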
Pol iota inh = inhibitors of human DNA polymerase iota | Q9UNA4 | Pol iota fluorescent replication assay, 10 min | Potency, µM (top dose mostly 115 µM), most hits filed as inhibitors | 390,000 tested, 1% active | AID 588590
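Fluorescent replication assay read twice, at 0 min and 10 min after adding 50 nM (final) substrate. Enzyme (10 nM) and compounds were first incubated 15 min at room temperature; enzyme-free buffer wells were negative controls.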
HEK293 tox = counter-screen for GALK inhibitors: HEK293 cell cytotoxicity; Potency, µM (titrated, usually from 46.1 µM), most hits filed as inhibitors; HEK-293 viability, ATP luminescence (CellTiter-Glo), 24/48 h; shares compounds with Pol eta inh-1; AID 2547; 170 tested, 10% active
Pol kappa inh-2 = Pol kappa (human) inhibition, cherry-pick confirmation | 920 tested, 76% active | purified Pol-kappa, fluorescent strand-displacement substrate | shares compounds with Pol eta inh-1 | Potency, µM, usual class: inhibitors
Pol eta inh-2 = Pol eta (human) inhibition, cherry-pick confirmation; shares compounds with Pol eta inh-1; Pol eta primer extension, TAMRA/BHQ fluorescence, 10 min; Potency, µM, most hits filed as inhibitors; 2,600 tested, 64% active
Large screens that a line does not name were inactive (follow-up assays come after a bar, where shown). The call rests on the fitted dose curve; in most records, active means well fitted curve in the direction sought with a large enough effect; inconclusive means small, poorly fitted or top-dose-only effect, or another doubt; inactive means no such curve, though single readings can be large; an effect the other way counts as inactive or inconclusive.

O=C(NN1C(=O)C2CC=C(Cl)CC2C1=O)c1ccncc1 (stereo not drawn)	Pol eta inh-1 10µM, TDP1 inh 35.5µM, Pol kappa inh-1 50.1µM, POLB inh 3.16µM, Pol iota inh 39.8µM | Pol eta inh-2 60.1
CC(OC(=O)c1ccc2c(c1)C(=O)N(Cc1ccncc1)C2=O)C(=O)Nc1cccc(Cl)c1Cl (stereo not drawn)	none
O=c1ccc2ccc(OS(=O)(=O)O)cc2o1	none (no result: Pol eta inh-1, POLB inh, Pol iota inh)
CSC1=NSC2=NC(=O)/C(=C/c3coc4ccccc4c3=O)C(=N)N12	Pol eta inh-1 14.1µM, Pol kappa inh-1 inconclusive, POLB inh 39.8µM | Pol kappa inh-2 67
Cc1cccc(N=C2NC(=O)/C(=C/C=C/c3ccco3)S2)c1	Pol eta inh-1 20µM, Pol kappa inh-1 inconclusive, POLB inh 20µM, Pol iota inh 18µM | Pol eta inh-2 inconclusive
CCCCCCCCCCCC(=O)[O][Sn]([CH2]CCC)([CH2]CCC)[O]C(=O)CCCCCCCCCCC	none (no result: Pol eta inh-1, POLB inh, Pol iota inh)
COc1ccc(/C=C2\CCc3c2nc2ccccc2c3C(=O)O)cc1OC	Pol eta inh-1 20µM, Pol iota inh inconclusive | Pol eta inh-2 54
CCCc1cc(=O)[nH]c(SCC(=O)Nc2sccc2C#N)n1	Pol eta inh-1 inconclusive, Pol kappa inh-1 inconclusive, Pol iota inh 18µM (no result: POLB inh) | Pol eta inh-2 inconclusive
Cc1cccc(-c2nc(SCCCOc3ccc(Cl)c(C)c3)n3[nH]c(=O)cc3n2)c1	none
Cc1c(C#N)c(O)[nH]c(=O)c1N=Nc1ccc(S(N)(=O)=O)cc1	Pol eta inh-1 25µM, Pol iota inh inconclusive (no result: TDP1 inh) | Pol kappa inh-2 inconclusive | Pol eta inh-2 85
O=S(=O)(c1ccc(Cl)cc1)c1nc(-c2cccs2)oc1SCc1ccccc1F	none
Cc1oc2c(c1C(=O)Nc1cccc(C(=O)O)c1)CCCC2	Pol eta inh-1 50µM, POLB inh inconclusive, Pol iota inh 79µM | Pol eta inh-2 inconclusive
CCOc1cc(/C=N/NC(=O)c2nnn(-c3nonc3N)c2C)ccc1OCc1ccc(F)cc1	none
O=C(Nc1ccc2c(c1)CCC2)c1cnn2c1NC(=C1CC1)C=C2C(F)F	none (no result: Pol eta inh-1, TDP1 inh, POLB inh)
COCCNC(=O)c1cc(-c2cccnc2)nc2ccc(Br)cc12	none
CC(=O)c1cccc(S(=O)(=O)NCCCN2CCOCC2)c1	Pol eta inh-1 20µM, Pol kappa inh-1 inconclusive, Pol iota inh 45µM (no result: TDP1 inh, POLB inh) | Pol eta inh-2 76
CC(=C/c1ccco1)/C=N/NC(=O)Cc1cccn1C	Pol eta inh-1 inconclusive, Pol kappa inh-1 inconclusive, Pol iota inh 56µM (no result: TDP1 inh) | Pol kappa inh-2 42
N#Cc1cc(C(=O)c2ccccc2O)cn(-c2nccs2)c1=O	Pol eta inh-1 16µM, POLB inh 20µM | Pol eta inh-2 67
O=C(Nc1nnc(S(=O)(=O)N2CCCc3ccccc32)s1)c1ccccc1Br	Pol eta inh-1 79µM | Pol kappa inh-2 inconclusive | Pol eta inh-2 inconclusive
CC(=O)Nc1ccc(S(=O)(=O)O)c(OC(C)=O)c1	Pol iota inh inconclusive (no result: TDP1 inh, POLB inh)
COc1cc(OC)c(/C=C/c2cc3ccccc3c[n+]2C)c(OC)c1	Pol iota inh inconclusive (no result: Pol eta inh-1, TDP1 inh, POLB inh)
O=C1C=C(c2ccc3cc[nH]c3c2)C[C@@H](c2ccc3c(c2)OCO3)C1	Pol eta inh-1 22µM, TDP1 inh inconclusive, Pol kappa inh-1 79µM, Pol iota inh 14µM (no result: POLB inh) | Pol eta inh-2 76
O=S(=O)(c1ccc(F)cc1)N1CCN(c2nc(-c3ccccc3)nc3ccccc23)CC1	none (no result: Pol eta inh-1, POLB inh)
CC(=O)Nc1ccc2c(O)cc(S(=O)(=O)O)cc2c1	Pol eta inh-1 32µM, Pol kappa inh-1 inconclusive, Pol iota inh 20µM (no result: TDP1 inh, POLB inh) | Pol kappa inh-2 inconclusive | Pol eta inh-2 inconclusive
CC1(OC(=O)c2cccs2)C(=O)C=C2C=C(c3ccsc3)OC=C2C1=O (stereo not drawn)	none (no result: Pol eta inh-1, Pol kappa inh-1, POLB inh, Pol iota inh)
COc1cc(C2C3=C(Nc4nc(N)[nH]c(=O)c42)c2ccccc2C3=O)ccc1O (stereo not drawn)	Pol eta inh-1 22µM, Pol kappa inh-1 89µM, Pol iota inh 14µM (no result: TDP1 inh) | Pol eta inh-2 38
O=C1C=C(c2ccc3c(c2)OCO3)C[C@@H](c2ccc3c(c2)OCO3)C1	none (no result: POLB inh)
Cc1cc(C)nc(SCC(=O)NNS(=O)(=O)c2ccc(C#N)cc2)n1	Pol eta inh-1 13µM, Pol kappa inh-1 inconclusive, Pol iota inh 18µM (no result: TDP1 inh, POLB inh) | Pol kappa inh-2 inconclusive | Pol eta inh-2 76
CC(C)(C)C(=O)Nc1ccc2c(c1)C(=O)C(=O)c1ccccc1-2	Pol iota inh 1.4µM (no result: Pol eta inh-1, POLB inh) | HEK293 tox 5.6µM
COc1cc(/C=C/C(=O)O)cc(S(=O)(=O)NNC(=O)c2cc(C)oc2C)c1OC	Pol eta inh-1 18µM, TDP1 inh 16µM, Pol kappa inh-1 inconclusive, Pol iota inh 22µM (no result: POLB inh) | Pol eta inh-2 inconclusive
COc1cc(/C=C(\C#N)C(N)=O)ccc1OCc1c(C)no[n+]1[O-]	none
Cc1sc2nc(CSc3nc4ccccc4s3)[nH]c(=O)c2c1C	POLB inh 40µM (no result: Pol eta inh-1, Pol kappa inh-1, Pol iota inh)
CC(=O)OCC(=O)[C@@]12OC(C)(C)OC1CC1C3CC(F)C4=CC(=O)C=C[C@@]4(C)[C@@]3(F)C(O)C[C@]12C (stereo partly drawn)	none (no result: Pol eta inh-1, POLB inh, Pol iota inh)
COc1cc([N+](=O)[O-])cc(/C=C2/SC(=S)N(Cc3ccccc3)C2=O)c1O	Pol eta inh-1 inconclusive, POLB inh 18µM, Pol iota inh 14µM (no result: TDP1 inh) | Pol kappa inh-2 19 | Pol eta inh-2 43
COC(=O)c1cc(Cl)ccc1NC(=O)CSc1ncc(S(=O)(=O)c2ccc(Br)cc2)c(=O)[nH]1	Pol eta inh-1 89µM, Pol kappa inh-1 inconclusive, POLB inh 45µM, Pol iota inh inconclusive | Pol kappa inh-2 42 | Pol eta inh-2 inconclusive
O=C1NC(=Nc2ccccc2Cl)S/C1=C\c1cccc([N+](=O)[O-])c1O	Pol eta inh-1 inconclusive, POLB inh inconclusive, Pol iota inh inconclusive | Pol kappa inh-2 17 | Pol eta inh-2 inconclusive
C/C(CCC(=O)O)=N/Nc1ccc([N+](=O)[O-])cc1[N+](=O)[O-]	none
CCOc1ccccc1NC(=O)CCS(=O)(=O)c1ccc(Br)cc1	Pol eta inh-1 18µM, Pol kappa inh-1 inconclusive, POLB inh 10µM, Pol iota inh 18µM (no result: TDP1 inh) | Pol eta inh-2 24
COc1cc(/C=C2\CCC/C(=C\c3ccc(O)c(OC)c3)C2=O)ccc1O	Pol iota inh inconclusive
COc1ccccc1CNC(=O)CC(c1ccc(C)cc1)N1Cc2ccccc2C1=O (stereo not drawn)	none
O=C(CCS(=O)(=O)c1ccc(Br)cc1)NCc1cccs1	Pol eta inh-1 18µM, TDP1 inh 22µM, Pol kappa inh-1 inconclusive, POLB inh 16µM, Pol iota inh 18µM | Pol eta inh-2 inconclusive

High-throughput results deposited in PubChem BioAssay by National Center for Advancing Translational Sciences (NCATS).
